CCHFV vOTU inh: blocks the CCHF virus ovarian tumor domain protease; inhibition, % at 11.5 µM; CCHFV vOTU protease, Pep-AMC fluorescence; AID 651958; 370,000 tested, 0.55% active; further: 0% = vehicle wells with enzyme and 100% = no enzyme wells
MazF activator: MazEF (E. coli) toxin RNase activation; FAM/BHQ RNA-DNA oligo cleavage fluorescence, 5 h; AID 504720; P0AE70; 350,000 tested, 0.32% active; activation, % at 20 µM; in the data active means activation above about 50%
Target sequence (P0AE70 whole entry, looked up): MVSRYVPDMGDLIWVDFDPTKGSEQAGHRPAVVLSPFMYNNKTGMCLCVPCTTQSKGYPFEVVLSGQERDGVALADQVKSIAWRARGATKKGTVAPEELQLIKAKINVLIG
GDH-TPI counter-1: GDH-TPI coupled enzyme inhibition counter-screen; 360,000 tested, 1.2% active; AID 588335; GDH-TPI coupled enzyme counterscreen, NADH absorbance; inhibition, % at 4.8 µM;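 further: 0% = DMSO wells and 100% = wells lacking the enzyme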
Mtb bLac sens: beta-lactam sensitization of Mtb H37Rv | 330,000 tested, 0.27% active | inhibition, % at 25 µM | M. tuberculosis H37Rv growth with meropenem, percent inhibition | AID 434955; call rule not given here;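 further: growth measured after seven days incubation then overnight dye step; 0% = bacteria only wells and 100% = bacteria with antibiotic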
FBA Mtb inh: inhibitors of M. tuberculosis fructose-bisphosphate aldolase | P9WQA3 | purified M. tuberculosis FBA, fluorescence read-out | inhibition, % at 1 µM | 360,000 tested, 2.3% active; in the data active means inhibition above about 27%;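 further: 0% = vehicle and 100% = reference inhibitor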
Target sequence (P9WQA3 whole entry, looked up): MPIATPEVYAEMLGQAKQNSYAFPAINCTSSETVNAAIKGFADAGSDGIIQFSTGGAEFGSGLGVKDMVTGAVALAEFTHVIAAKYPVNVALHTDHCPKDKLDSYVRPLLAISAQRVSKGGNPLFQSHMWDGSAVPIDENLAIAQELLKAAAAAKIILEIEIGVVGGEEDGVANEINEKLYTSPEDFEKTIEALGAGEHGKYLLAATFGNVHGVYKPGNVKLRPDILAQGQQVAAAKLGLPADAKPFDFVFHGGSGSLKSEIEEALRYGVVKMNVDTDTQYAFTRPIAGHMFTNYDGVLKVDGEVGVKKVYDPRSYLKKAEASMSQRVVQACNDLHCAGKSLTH
Mtb FBA confirm: confirmation of M. tuberculosis fructose-bisphosphate aldolase inhibitors. shares compounds with FBA Mtb inh. purified M. tuberculosis FBA, fluorescence read-out. inhibition, % at 1 µM. 5,600 tested, 78% active; in the data active means inhibition above about 27%;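 further: 0% = vehicle wells and 100% = reference inhibitor wells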
GDH-TPI counter-2: GDH-TPI inhibition counter-screen for FBA inhibitors | shares compounds with FBA Mtb inh | GDH-TPI coupled enzyme counterscreen, fluorescence | inhibition, % at 1 µM | 5,600 tested, 81% active | AID 652141; in the data active means inhibition above about 10%
* = called active by the depositor; . = no result given; + = active, no number. A selection: hits, their analogues and other compounds. The true share with any hit is near 4%. Unless noted, no stated cut-off is given here; in the data, active means inhibition above about 30%; inactive means the rest.

SMILES	CCHFV vOTU inh	MazF activator	GDH-TPI counter-1	Mtb bLac sens	FBA Mtb inh	Mtb FBA confirm	GDH-TPI counter-2
O=C(O)c1cc2cc(Cl)cc(Cl)c2oc1=O	4.3	4.3	10.1	6.7	4.7	.	.
Cc1ccc(CNc2oc(-c3ccco3)nc2C#N)cc1	-11.9	2.1	15.9	-0.7	53.7*	3.2	3.6
COC(=O)[C@H]1C[C@@]2(C#N)c3ccccc3N(C(=O)OC(C)(C)C)[C@H]2N1C(=O)OC(C)(C)C	6.3	.	.	.	.	.	.
O=C1Nc2ccc(S(=O)(=O)N(CCO)CCO)c3cccc1c23	-61.2	2.5	8.5	3.6	32.1*	-0.5	-5.4
CCCOC(=O)c1cc(-c2ccc(/C=C3/C(=O)N(C)C(=O)C(C#N)=C3C)o2)ccc1Cl	.	7.8	0.6	10.7	-0.7	.	.
Cc1nc2nc(COc3ccccc3)nn2c(C)c1Cl	6.1	4.2	4.8	-4.5	38.7*	+	188.5*
CN(C)c1ccc(-c2nc3ncc(Cl)cc3[nH]2)cc1	-71.0	.	.	.	.	.	.
CCOC(=O)CCn1c2nc(C)cc(C)c2c(=O)n1-c1ccccc1	-10.8	4.0	-2.6	-13.5	28.2*	48.9*	40.7*
CCO/C=C1\C(=O)N(c2ccccc2)C(=O)c2ccccc21	.	12.3	-6.2	2.4	15.4	.	.
CC(C)c1nc2oc3c(=O)[nH]cnc3c2c2c1CCC2	19.5	6.1	5.5	-1.1	5.8	.	.
CCCCNC(=O)C1(C(=O)C2CC2)CC(C(=O)OCC)=NO1 (stereo not given)	-0.2	.	.	.	.	.	.
CCn1c2ccc(OC)cc2c2nc3ccccc3nc21	7.2	17.6	.	74.4	.	.	.
CC(=O)Nc1nn(C)c2nc(C)cc(C)c12	-15.4	-3.3	-12.6	-4.0	39.4*	58.8*	49.6*
COc1ccc(NC(=O)NCCCN2CCN(c3ccc(F)cc3)CC2)cc1OC	-3.7	.	.	.	.	.	.
O=c1c2ccccc2n(Cc2ccco2)n1[C@@H](Cc1ccccc1)Cn1cc(-c2ccc(-c3ccccc3)cc2)nn1	-24.0	.	.	.	.	.	.
COc1ccc(CCNC(=O)COc2ncnc3cc([N+](=O)[O-])ccc23)cc1	6.4	11.7	9.8	7.2	-1.8	.	.
Cc1ccccc1OCC(=O)NCCC(=O)O	-17.4	0.9	6.6	6.3	-0.1	.	.
OCCn1nc2c3ccccc3nc-2n(-c2ccccc2)c1=S	-14.8	7.6	2.2	-3.9	30.7*	135.6*	116.4*
O=C(Nc1cccc(C(=O)O)c1)/C(=C\c1ccco1)NC(=O)c1ccc(Br)o1	19.6	0.0	19.6	0.0	0.3	.	.
CCCCN(CC)CCNC(=O)c1cc2c(=O)n(CC)c3ccccc3c2s1	-56.0	14.1	18.0	3.4	40.4*	175.6*	115.7*
O=S1(=O)c2ccc(N3CCCC3)cc2Oc2ccccc2CN1Cc1cn(Cc2ccc(F)cc2)nn1	7.4	.	.	.	.	.	.
O=C(Nc1nc2ncccn2c1-c1ccc(F)c(F)c1)c1ccc(F)cc1	-9.6	.	.	.	.	.	.
Cc1cc(O)c(Sc2ncn[nH]2)cc1NS(=O)(=O)c1ccc(Cl)cc1	-2.6	-0.7	16.0	-0.5	3.8	.	.
CCCCc1cc(=O)oc2cc(C)cc(OCC(=O)NCC3CCC(C(=O)O)CC3)c12 (stereo not given)	-28.8	-4.0	2.1	-7.3	67.0*	-0.5	-1.6
Cc1cc(-c2ccccc2)n2nc(C)c(C#N)c2n1	-24.9	3.0	7.3	-6.0	27.3*	+	+
SMILES	CCHFV vOTU inh	MazF activator	GDH-TPI counter-1	Mtb bLac sens	FBA Mtb inh	Mtb FBA confirm	GDH-TPI counter-2
CCOc1ccc(-c2nc(C#N)c(NCc3ccco3)o2)cc1	-25.6	1.8	8.5	3.7	52.8*	57.8*	50.4*
O=C(c1ccc2c(c1)OCCO2)C1CCN(C(=O)Nc2ccccc2F)CC1	8.7	12.0	1.5	-6.3	28.8*	71.4*	62.3*
O=C(Nc1ccccc1Cl)OC1CC2CC1[C@H]1CCCCN1[C@H]2Cc1ccccc1 (stereo not given in full)	-2.2	.	.	.	.	.	.
CCN1/C(=C/C=C/c2sc3ccccc3[n+]2CC)Sc2ccccc21	.	-456.8	15.0	81.0	4.7	.	.
COc1ccc(CNC(=O)C23CC4CC(CC(Br)(C4)C2)C3)cc1	1.0	-6.4	4.5	1.2	53.8*	71.3*	39.5*
COc1cccc(C=Nc2ccccc2C(=O)Nc2ccccc2)c1O	-29.9	11.5	3.0	-5.0	29.5*	129.2*	107.0*
O=c1oc2cc(OCCO)ccc2c2c1CCCC2	-33.6	9.9	4.6	0.0	59.5*	73.7*	56.6*
CNC(=O)c1ccc(-c2ccc(F)cc2)s1	-2.7	-6.8	6.0	-4.8	40.6*	115.3*	95.2*
CC(C)(C)c1ccc(C(=O)NCCc2ccccc2)cc1	10.0	-11.6	5.5	4.9	27.1*	111.1*	93.4*
Cc1nc2scc(C)n2c(=O)c1S(=O)(=O)NCCc1ccccc1	2.6	-2.2	19.6	3.8	22.2	.	.
CCOC(=O)CCCCCN1C(=O)c2cccc3cccc(c23)C1=O	-7.1	-4.0	19.3	76.8	28.2*	113.4*	66.6*
Cc1cc(OCC(=O)NCCCN2CCOCC2)c2c(C)c(C)c(=O)oc2c1	-34.9	9.6	10.3	1.5	86.1*	129.3*	144.2*
CCCc1nc2oc3c(OC)ncnc3c2c2c1COC(C)(C)C2	13.9	3.0	-0.5	0.7	-0.4	.	.
O=C(O)C(Cc1cn[nH]n1)=NO	.	1.1	5.6	-1.8	0.5	.	.
Cc1c(O)cnc2nn(-c3ccccc3)c(=N)n12	-48.9	.	.	.	90.9*	81.2*	52.0*
COc1cccc(/C=C/C(=O)OCC(=O)NCCc2ccccc2)c1	1.2	5.2	-8.0	10.1	27.8*	+	181.7*
CN1C(=O)c2cc(NC(=O)C3CCOCC3)ccc2OC[C@@H]2O[C@@H](CC(=O)NCc3ccccc3F)CC[C@@H]21	-7.1	.	.	.	.	.	.
CNS(=O)(=O)c1cc(S(=O)(=O)NC)c2cccc3c2c1NC3=O	-38.3	3.5	22.8	5.3	30.8*	91.8*	76.7*
N#Cc1cc(Cl)c(NCC2CCCO2)cc1C#N (stereo not given)	-28.6	2.9	21.4	6.9	37.6*	76.6*	65.4*
COc1cc2[nH]c(-c3cccc(F)c3)cc(=O)c2cc1OC	-17.8	3.8	-3.5	32.3	28.0*	82.0*	64.2*
O=C(Nc1ccc(C(F)(F)F)cc1)OC1CCC12CCC(c1ccccc1)CC2 (stereo not given)	2.3	.	.	.	.	.	.
CCOCCCn1c(=NC(C)=O)c(C(=O)OCC)cc2c(=O)n3ccccc3nc21	-14.6	5.0	1.7	-8.8	11.8	.	.
COC(=O)c1ccc(CNC(=O)COC(=O)/C=C/c2cccc(OC)c2)cc1	-5.8	3.9	8.8	.	27.5*	167.7*	156.6*
CCOC(=O)[C@@]12CN(C(=O)OC(C)(C)C)CC=C1N(Cc1ccc(OC)cc1)C(=O)[C@H]2CC(=O)N1CCSCC1	7.0	.	.	.	.	.	.
C=CCOC(=O)COc1ccc2c3c(c(=O)oc2c1)CCCC3	-16.1	-4.3	15.2	.	39.8*	62.2*	41.0*
